# TEAD-YAP block: TEAD-YAP interaction inhibition. actives 1.4% (n = 640,000). inhibition, % at 9.12 µM. HEK-TIYL cells, TEAD-Gal4/YAP UAS-luciferase luminescence; in the data active = inhibition above about 32%;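 note: 0% = median of test compound wells and 100% = reference inhibitor wells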
# MITF primary: human MITF inhibition, primary screen | O75030 | AlphaScreen MITF homodimerization, bead proximity signal | inhibition, % at 2.6 µM | actives 0.91% (n = 650,000); in the data active = inhibition above about 50%;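 note: 0% = vehicle wells with protein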
# FBW7 act: human FBW7 E3 ligase activation, primary screen; Q969H0; AlphaScreen FBW7–phospho-cyclin E peptide binding, activator screen; normalized activity (activation), % at 26.1 µM; actives 0.13% (n = 650,000); AID 1259310; in the data active = normalized activity above about 1.9%;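 note: purified mutant Fbw7 with reduced substrate affinity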
# GPR151 ag: human GPR151 activation | PathHunter beta-arrestin GPR151 cells, luminescence | Q8TDV0 | actives 1% (n = 650,000) | activation, % at 11.2 µM; in the data active = activation above about 4.9%;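 note: 0% = median of compound wells and 100% = cells with positive control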
# Target sequence (Q8TDV0 whole entry, looked up): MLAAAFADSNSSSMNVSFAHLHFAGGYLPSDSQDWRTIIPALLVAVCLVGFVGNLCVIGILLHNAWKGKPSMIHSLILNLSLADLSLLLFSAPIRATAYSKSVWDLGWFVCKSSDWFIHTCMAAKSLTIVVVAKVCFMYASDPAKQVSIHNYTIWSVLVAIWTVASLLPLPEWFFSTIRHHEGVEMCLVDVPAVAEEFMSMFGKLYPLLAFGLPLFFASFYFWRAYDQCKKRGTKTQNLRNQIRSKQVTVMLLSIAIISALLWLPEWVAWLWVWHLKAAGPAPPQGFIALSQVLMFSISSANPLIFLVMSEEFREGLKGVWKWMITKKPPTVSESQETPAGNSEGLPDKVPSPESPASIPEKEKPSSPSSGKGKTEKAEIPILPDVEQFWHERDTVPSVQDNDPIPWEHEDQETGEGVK
# MITF confirm: confirmation of human MITF inhibitors; actives 16% (n = 4,700); AlphaScreen MITF homodimerization, biotin/His-MITF beads; inhibition, % at 2.6 µM; shares compounds with MITF primary; AID 1259372;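 active = inhibition above a cutoff derived from the DMSO control wells, cut at about 28% in these data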;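 note: 0% = MITF dimer wells with DMSO only; inhibitors lower the bead chemiluminescence by keeping MITF from dimerizing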
# AS interf DR: optically interferes with AlphaScreen signal in dose response. actives 6% (n = 480). IC50, µM. shares compounds with MITF primary. AlphaScreen optical interference counterscreen, cell-free; call rule not given here
# AlphaScreen intf2: counter-screen: compounds optically interfering with AlphaScreen; inhibition, % at 2.6 µM; shares compounds with MITF primary; LysRS AlphaScreen counterscreen, signal interference, triplicate; actives 7.6% (n = 4,700);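 active = inhibition above a cutoff derived from the DMSO control wells, cut at about 30% in these data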
# The depositor's hits bear a star; nt = no result given. Sampled rows, rich in hits. Any-hit rate of the full collection: about 3.4%.
SMILES,TEAD-YAP block,MITF primary,FBW7 act,GPR151 ag,MITF confirm,AlphaScreen intf2,others
Cc1cccc(N=c2c([N+](=O)[O-])nn(-c3ccccc3C)n2O)c1,6,17,1,1,nt,nt,
COc1cc([N+](=O)[O-])ccc1NC(=O)c1cc2c(C)nn(-c3ccccc3)c2s1,-5,-5,0,-1,nt,nt,
CCn1c2ccccc2c2cc(CN3CCN(C(=O)c4ccc(F)cc4)CC3)ccc21,-14,55*,0,4,5,7,
CC1CCN(S(=O)(=O)c2cccc(C(=O)NC(C)C)c2)CC1,-5,-5,0,1,nt,nt,
CC(=O)c1ccccc1NS(=O)(=O)c1ccccc1C#N,-4,5,0,1,nt,nt,
COCCCN(CCC#N)S(=O)(=O)c1ccc([N+](=O)[O-])cc1,2,0,0,0,nt,nt,
COc1cc(OC)c(OC)cc1CN1CCN(C(=O)c2cccnc2)CC1,-12,68*,0,-1,4,4,
Cc1cnc(CNc2cc(-c3cccnc3)nc(-c3cccnc3)n2)nc1,6,78*,-1,-1,13,26,
CC1(C)CC(=O)C2=C(C1)NC(=O)CC2c1ccc(F)cc1 (stereo not drawn),-4,2,0,1,nt,nt,
c1ccc(-c2ccccc2OCCCN2CCNCC2)cc1,-2,64*,0,-1,-2,10,
Cn1c(SCC#N)nnc1-c1cnccn1,-1,69*,0,0,10,18,
O=C(CNCc1ccco1)NCc1ccc2c(c1)OCO2,1,67*,0,0,10,21,
Cc1cccc(C)c1NC(=O)c1snc2c(=O)[nH]cnc12,-5,23,0,1,nt,nt,
CC(C)=C1C2CC2C2C(C(=O)O)C12 (stereo not drawn),15,60*,0,-1,-3,5,
CCN1C(=O)C(O)(CC(=O)c2cccc(N)c2)c2ccccc21 (stereo not drawn),2,6,0,0,nt,nt,
Cc1ccccc1NC(=O)C1(N(Cc2ccccc2)C(=O)Cc2nc(N)n[nH]2)CCCCC1,0,79*,-1,-1,101*,101*,
COc1ccccc1/C=C/CN1CCN(Cc2ccccc2)CC1,-2,38,0,0,nt,nt,
COc1ccc2c(c1)CC(C(=O)Nc1nc3ccc(-c4cn[nH]c4)cc3s1)CO2 (stereo not drawn),20,14,1,-1,nt,nt,
COc1cccc(/C=C2\N=C(c3ccc(Cl)cc3)OC2=O)c1,14,4,0,1,nt,nt,
O=C(O)c1ccc(-n2ccnc2)c([N+](=O)[O-])c1,-4,5,0,2,nt,nt,
CCOc1ccc(NC(=O)Nc2nnc(COc3ccc([N+](=O)[O-])cc3)s2)cc1,4,16,0,0,nt,nt,
Nc1n[nH]c(CC(=O)N(Cc2ccco2)C2(C(=O)Nc3ccccc3)CCCCC2)n1,-6,66*,0,-1,96*,101*,
OCCNc1nc(Nc2ccc(C(F)(F)F)cc2)nc2c1ncn2-c1ccsc1,15,-18,0,1,nt,nt,
CC(c1ccc([N+](=O)[O-])cc1)c1nc(-c2ccncc2)no1 (stereo not drawn),-3,13,0,-1,nt,nt,
CCC(=O)Nc1nc(C)nc(-c2ccccc2)c1C(C)=O,1,5,0,0,nt,nt,
SMILES,TEAD-YAP block,MITF primary,FBW7 act,GPR151 ag,MITF confirm,AlphaScreen intf2,others
O=C(c1cnn(-c2ccccc2)c1-n1cccc1)N1CCN(c2ccccn2)CC1,9,17,0,0,nt,nt,
Cc1csc(CN(C)C(=O)CC2C(=O)NCCN2CCC(C)C)n1 (stereo not drawn),11,14,0,1,nt,nt,
Cc1nnc(SCC(=O)Nc2ccc(Cl)c([N+](=O)[O-])c2)s1,14,-3,0,-1,nt,nt,
O=C(c1ccc([N+](=O)[O-])cc1)N1CCN(Cc2cccnc2)CC1,6,74*,1,1,6,18,
COc1ccc(C(=O)N2CCN(C3CCC(c4ccccc4)CC3)CC2)cc1 (stereo not drawn),3,56*,0,-1,14,16,
COc1cc2c(cc1NC(=O)c1ccc(Cl)cc1Cl)oc1ccccc12,-1,3,0,-1,nt,nt,
CN(CCc1ccccn1)Cc1ccc([N+](=O)[O-])cc1,-6,75*,0,0,0,6,
CCN=C1S/C(=C\c2ccc(O)c(OC)c2)C(=O)N1CC,-9,0,0,2,nt,nt,
O=C(c1ccccc1)N1CCN(CC(O)COCc2ccccc2)CC1 (stereo not drawn),-5,56*,0,0,11,10,
O=C(C1CCCN(Cc2ccccc2F)C1)N1CCCCC1 (stereo not drawn),9,69*,0,-1,11,17,
COc1ccc(OC)c(CN2CCN(C3CCC(C)CC3)CC2)c1 (stereo not drawn),2,57*,0,1,9,-4,
CCc1nc(N2CCCCC2)c2c3c(sc2n1)CCC3,0,10,0,-1,nt,nt,
CCCN1CCN(CC(=O)NC(C)c2cccc(Cl)c2)CC1 (stereo not drawn),-7,92*,0,-1,13,22,
CC(=O)Nc1ccc(C(=O)OCC(=O)Nc2cc(C)cc(C)c2)cc1,4,9,0,1,nt,nt,
CC(C)NCCOCCOc1c(Cl)cccc1Cl,-18,35,0,0,nt,nt,
CCOC(=O)c1sc(NC(=O)CSc2nnc(CNC(=O)c3cccc(F)c3)n2-c2ccc(F)cc2)c(C(=O)OCC)c1C,17,15,0,0,nt,nt,
Fc1ccccc1N1CCN(C2CCN(Cc3cccnc3)CC2)CC1,5,82*,0,-1,9,7,
Cc1ccc(N=C2SCC(=O)N2Cc2ccccc2)cc1,-16,-6,0,1,nt,nt,
COc1ccc(OC)c(CN2CCCC(C(=O)N3CCCCCC3)C2)c1 (stereo not drawn),8,93*,0,0,-14,-6,
CC(C)c1ccc(OCCCCN2CCNCC2)cc1,11,62*,0,-2,-2,12,
CC1=NN(c2ccccc2)C(=O)/C1=C/c1ccc(Cl)cc1,-2,4,0,2,nt,nt,
COc1cccc(-n2c(=O)c3sccc3n(Cc3cc(=O)n4ccccc4n3)c2=O)c1,-4,-4,0,0,nt,nt,
COc1cccc(CN2CCN(C(=O)c3ccccc3)CC2)c1,-1,60*,0,0,8,17,
COc1ccccc1Oc1ccc(C(N)=O)cc1[N+](=O)[O-],-4,-6,0,1,nt,nt,

# Source: PubChem BioAssay
